{
  "source": "paper PMC4336329",
  "about": "(PLoS ONE, 2015)",
  "note": "Among all 310,000 compounds or so, about 14,000 (4.5%) showed an effect of 50% or more. Effects have a minus sign here. For the sample, strong results were picked, then their nearest neighbours and some compounds at random.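 Note: peak tail current of the secondary pulse compared with the same well before compound.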",
  "data": [
    {"target": "human ether-à-go-go-related gene (hERG) potassium channel (human, UniProt Q12809)", "sequence (Q12809 whole entry, looked up)": "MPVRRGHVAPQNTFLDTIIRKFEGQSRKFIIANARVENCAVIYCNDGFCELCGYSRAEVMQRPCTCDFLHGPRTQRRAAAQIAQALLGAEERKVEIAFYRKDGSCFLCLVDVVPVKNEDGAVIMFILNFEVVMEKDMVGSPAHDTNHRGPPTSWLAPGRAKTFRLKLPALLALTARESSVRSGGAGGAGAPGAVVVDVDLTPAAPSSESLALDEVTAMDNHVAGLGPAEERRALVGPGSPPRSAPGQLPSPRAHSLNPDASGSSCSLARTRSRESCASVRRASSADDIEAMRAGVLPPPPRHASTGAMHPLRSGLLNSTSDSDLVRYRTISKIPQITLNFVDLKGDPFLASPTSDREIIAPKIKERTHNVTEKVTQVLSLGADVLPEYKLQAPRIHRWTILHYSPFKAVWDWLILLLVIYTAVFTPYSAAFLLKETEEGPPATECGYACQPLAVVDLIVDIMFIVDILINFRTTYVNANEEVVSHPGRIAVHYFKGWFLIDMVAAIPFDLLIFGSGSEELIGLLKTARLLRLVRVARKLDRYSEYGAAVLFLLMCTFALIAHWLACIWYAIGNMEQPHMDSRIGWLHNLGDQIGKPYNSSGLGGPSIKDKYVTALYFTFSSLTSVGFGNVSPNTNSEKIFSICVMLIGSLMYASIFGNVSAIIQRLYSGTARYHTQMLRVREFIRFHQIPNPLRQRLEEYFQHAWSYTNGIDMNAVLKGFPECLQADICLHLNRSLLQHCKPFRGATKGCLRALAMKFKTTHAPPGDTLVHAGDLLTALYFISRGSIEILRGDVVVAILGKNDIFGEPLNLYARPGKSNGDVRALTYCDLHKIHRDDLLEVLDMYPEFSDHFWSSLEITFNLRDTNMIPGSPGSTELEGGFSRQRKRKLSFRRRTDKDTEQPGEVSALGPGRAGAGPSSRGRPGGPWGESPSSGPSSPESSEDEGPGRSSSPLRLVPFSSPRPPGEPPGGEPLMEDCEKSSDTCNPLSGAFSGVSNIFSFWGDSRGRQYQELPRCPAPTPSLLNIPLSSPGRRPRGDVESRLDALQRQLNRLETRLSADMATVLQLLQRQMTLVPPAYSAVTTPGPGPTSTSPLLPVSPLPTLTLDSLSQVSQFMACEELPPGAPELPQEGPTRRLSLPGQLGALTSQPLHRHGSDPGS", "test": "primary screen, population patch clamp on CHO cells stably expressing hERG; higher = less effect of the substance", "units": {"hERG current change (%, negative = inhibition) at 10uM": "%"}, "values": [
      {"smiles": "COc1ccccc1N1CCN(C(=O)CSc2nc(N)cc(=O)[nH]2)CC1", "hERG current change (%, negative = inhibition) at 10uM": 6.2},
      {"smiles": "O=C(CSC1=Nc2ccccc2C2=NC(c3ccccc3)C(=O)N12)NC1CCCCC1", "note": "(stereo not shown)", "hERG current change (%, negative = inhibition) at 10uM": -20.1},
      {"smiles": "CC(c1nnc(SCC(=O)N2CC(=O)Nc3ccccc32)n1Cc1ccccc1)N(C)C", "note": "(stereo not shown)", "hERG current change (%, negative = inhibition) at 10uM": 5.73},
      {"smiles": "O=C(O)c1cc2nc(-c3ccccc3)cc(-c3ccccc3)n2n1", "hERG current change (%, negative = inhibition) at 10uM": 6.39},
      {"smiles": "Cc1ccc(C)c(-c2cc(C(=O)NN3CCOCC3)c3ccccc3n2)c1", "hERG current change (%, negative = inhibition) at 10uM": -17.1},
      {"smiles": "CCn1c(SCC(=O)N2CCN(c3ccc(F)cc3)CC2)nc2ccccc2c1=O", "hERG current change (%, negative = inhibition) at 10uM": -45.2},
      {"smiles": "COc1cc(C=O)ccc1OCCSc1ccc(C)cc1", "hERG current change (%, negative = inhibition) at 10uM": -3.13},
      {"smiles": "CCN(CC)S(=O)(=O)c1ccc(C)c(NC(=O)COC(=O)CNC(=O)c2ccc(C(C)(C)C)cc2)c1", "hERG current change (%, negative = inhibition) at 10uM": 7.12},
      {"smiles": "CC(C)n1c(SCC(=O)Nc2ccccc2N2CCCCC2)nc2c1c(=O)n(C)c(=O)n2C", "hERG current change (%, negative = inhibition) at 10uM": -36.7},
      {"smiles": "O=C(C[n+]1cc(Br)cc2ccccc21)c1ccccc1.[Br-]", "hERG current change (%, negative = inhibition) at 10uM": -21.7},
      {"smiles": "O=C(CN(c1ccccc1)S(=O)(=O)c1ccccc1[N+](=O)[O-])Nc1cccnc1", "hERG current change (%, negative = inhibition) at 10uM": -21.1},
      {"smiles": "CCc1ccc(CN(C)C(=O)c2cc(=O)c3ccccc3o2)cc1", "hERG current change (%, negative = inhibition) at 10uM": -66.4},
      {"smiles": "Cc1cccc(C(=O)Nc2nnc(Cc3c[nH]c4ccccc34)s2)c1", "hERG current change (%, negative = inhibition) at 10uM": 12.7},
      {"smiles": "O=C(NC1CC1)c1ccc(-c2nc3ccccc3s2)s1", "hERG current change (%, negative = inhibition) at 10uM": 10.7},
      {"smiles": "COc1ccc(S(=O)(=O)N(CC(=O)N2CCN(C)CC2)C2CCCCC2)cc1OC", "hERG current change (%, negative = inhibition) at 10uM": -7.66},
      {"smiles": "CCCN1CCN(C(=S)Nc2ccc([N+](=O)[O-])cc2)CC1", "hERG current change (%, negative = inhibition) at 10uM": -52.1},
      {"smiles": "CC1(C)Cc2c(sc3c2C2=NCCN2C=N3)CS1.Cl", "hERG current change (%, negative = inhibition) at 10uM": -16.3},
      {"smiles": "Cc1cc(C)c(C(=O)OCCNC(=O)c2cccnc2)cc1C", "hERG current change (%, negative = inhibition) at 10uM": -17.3},
      {"smiles": "CN1CCN(C(CNS(=O)(=O)c2ccc(Br)cc2)c2ccc3c(c2)OCO3)CC1", "note": "(stereo not shown)", "hERG current change (%, negative = inhibition) at 10uM": -79.8},
      {"smiles": "CC1(C)Cc2sc3c(=O)[nH]c(=S)[nH]c3c2CO1", "hERG current change (%, negative = inhibition) at 10uM": 16.6},
      {"smiles": "Cc1ccc(NC(=O)/C(=C\\c2cccc([N+](=O)[O-])c2)NC(=O)c2cccs2)cc1", "hERG current change (%, negative = inhibition) at 10uM": -1.85},
      {"smiles": "CN1CCN(C(c2cccs2)c2nnnn2Cc2ccc(F)cc2)CC1.Cl", "note": "(stereo not shown)", "hERG current change (%, negative = inhibition) at 10uM": -13.1},
      {"smiles": "C#CCSc1nnnn1-c1cccc(Cl)c1", "hERG current change (%, negative = inhibition) at 10uM": -9.19},
      {"smiles": "O=C(Nc1ccc(Oc2cccnc2)cc1)C1CCN(Cc2cccc(Cl)c2)CC1", "hERG current change (%, negative = inhibition) at 10uM": -52.8},
      {"smiles": "CCOC(=O)CNC(=S)N(Cc1cccs1)C1CCCC1", "hERG current change (%, negative = inhibition) at 10uM": -5.82}
    ]}
  ]
}
